The values that follow come from PubChem BioAssay.

Test [1] in a line: reducers of endogenous Her2 protein level, primary screen, SKBR3 breast tumor cells, AlphaScreen, ATP viability (AID 461;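 active = Her2 level under about 52% in both replicate screens, with viability over 70% of control, limit read from the data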;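 for Her2 level: lower value means less Her2 protein in the cells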;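 for viability: percent of carrier control wells set as 100% viability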). Conditions: 18-24 h, measured here: SKBR3 viability, ATP luminescence, at 10 µM.
Test [2] has as its target Receptor tyrosine-protein kinase erbB-2 (Homo sapiens) (UniProt P04626). The description is as above. Conditions: 18-24 h, at 10 µM, stronger effect = lower value.
Test [3] is described as follows: SK-BR-3 cell growth inhibitors, pilot screen, 24 h, human (AID 572;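 active = viability at or below 10% of carrier control in both of two separate runs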;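 note: compound exposure lasted between 18 and 24 h rather than exactly 24 h; 100% = carrier-treated control wells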). As to conditions: SK-BR-3 viability, CellTiter-Glo luminescence, at 10 µM, stronger effect = lower value. In general terms: In ATP-based viability assays light output follows the ATP content of the culture.
Test [4] in a line: HUVEC growth inhibition – cell-based, human, primary screen (AID 575;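 active = viability at or below 30% in both replicate assays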;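 note: 100% = median of untreated cell wells with 0.1% DMSO on each plate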). Conditions: HUVEC proliferation, CellTiter-Glo luminescence, 72 h; at 10 µM; stronger effect = lower value.
Test [5] in a line: growth inhibitors of H69AR lung tumor, primary screen, human, duplicate replicates (AID 580;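 active = viability at or under a set limit in both replicates, limit being median viability minus 3 SD, cut at about 48% in these data, passing the limit was not always enough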;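 note: 100% = mean luminescence of untreated wells and 0% = no signal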). Conditions: H69AR lung tumor cells viability, ATP luminescence, 72 h; at 10 µM; stronger effect = lower value.
Test [6] can be described thus: reversal of MRP1-mediated doxorubicin resistance, pilot screen, H69AR cells, doxorubicin co-treatment (AID 601). As to conditions: CellTiter-Glo, 72 h, at 10 µM; for differential viability (reversal): stronger effect = higher value.
Test [7] can be described thus: 384-well plate pilot, post-Golgi transport modulator project, inhibition of yeast transport mutant growth (AID 636; in the data active = inhibition above about 31%). Conditions: absorbance 615 nm, about 18 h, stronger effect = higher value.
Test [8] is described as follows: growth suppression of yeast trafficking mutant, preliminary HTS, modulators of trafficking downstream of Golgi apparatus project, 1536-format plate, OD 615 nm (AID 637; in the data active = inhibition above about 30%). As to conditions: yeast transport mutant growth, absorbance 615 nm, 18 h; stronger effect = higher value.
Test [9] in a line: OD615 S. cerevisiae growth inhibition, permissive medium, pilot counter-assay, permissive growth control for S. cerevisiae lifespan shortening project (AID 705;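 active = growth inhibition above 25% in both replicates, a cutoff set 3 SD above the mean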). Conditions: OD615, 24 h, at 10 µM, stronger effect = higher value.
Test [10] in a line: Restrictive medium S. cerevisiae growth inhibition, OD615, pilot screen of yeast lifespan reduction project, restrictive growth control (AID 706;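 active = growth inhibition above a set limit, 3 SD over mean compound inhibition, in both replicates, cut at about 43% in these data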;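 note: modified DeaD lifespan yeast strain shifted to restrictive glucose medium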). Conditions: OD615, 48 h, at 10 µM, stronger effect = higher value.
Test [11] can be described thus: viability gain of MRP-1-high H69AR cells under doxorubicin, pilot screen, MRP-1 activator project, CellTiter-Glo, duplicate (AID 807;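 active = viability increase at or above a cutoff of the median across tested compounds plus 3 SD, cut at about 8.5% in these data, passing the limit was not always enough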;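 note: compound pretreatment 18-22 h then 72 h combined with doxorubicin; 0% = doxorubicin alone and 100% = vehicle without doxorubicin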). As to conditions: H69AR viability with doxorubicin, CellTiter-Glo luminescence; at 10 µM; stronger effect = higher value.
A short description of test [12]: growth suppression of beta-catenin knockout HCT116, pilot screen, human colon tumor cells (AID 823;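 active = cell viability at or below a set limit in both duplicate runs, the limit being the all-compound median minus 4 SD, cut at about 23% in these data, passing the limit was not always enough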;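 note: 0% = wells killed by 20 µM Hyamine and 100% = untreated DMSO cell wells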). Conditions: CellTiter-Glo, 60 h, at 10 µM, stronger effect = lower value.
A short description of test [13]: growth suppression of PTEN-deleted HCT116, pilot screen, cell-based, HCT116 clonal line, CellTiter-Glo (AID 824;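 active = viability at or below 27.92% in each of two runs, the all-compound median minus 4 SD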;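 note: 0% = 20 µM Hyamine control and 100% = vehicle cell control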). Conditions: 60 h, at 10 µM, stronger effect = lower value.
Test [14] in a line: inhibitors of the yeast RAM network, pilot screen, dse1pr::URA3 reporter, 5-FOA selection (AID 869;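 active = inhibition over a set limit, the all-compound mean plus 3 SD, in both replicate runs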;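 note: 0% = DMSO wells with no growth and 100% = 10 µM 1-NA-PP1 with full growth; RAM network block rescues cells from 5-FOA so hits raise OD615 growth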). As to conditions: S. cerevisiae dse1pr::URA3 5-FOA growth, OD615, 2 d; at 10 µM; stronger effect = higher value; strain carries analog-sensitive mutant Cbk1 kinase.
Test [15] is described as follows: RAM signaling pathway blockade in yeast – S. cerevisiae, Pdr1DBD-CYC8 efflux-inhibited sensitized strain, primary screen (AID 1298;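 active = RAM network inhibition above 8.4% in each of two replicates, 3 SD over the compound average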;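 note: 0% = DMSO untreated cells without growth and 100% = 10 µM 1-NA-PP1 full growth; higher means more yeast growth rescued from 5-FOA killing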). Conditions: S. cerevisiae cbk1-as DSE1-URA3 strain, 5-FOA growth OD615, 2 d; at 50 µM; stronger effect = higher value.
[16] abbreviates: H69AR cells + 2 uM doxorubicin, measured here: viability with 2 uM doxorubicin, stronger effect = lower value.
Setting [17] is: H69AR cells, compound alone cytotoxicity.

Results filed as inconclusive are left out. Active and inactive are the calls of the source.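 Rule for the calls, unless noted: active = viability loss from added drug above about 55%, and viability with drug at most 40%, in both replicates (limit read from the data, passing the limit was not always enough); inconclusive = both conditions met in only one replicate; inactive = neither replicate meets both conditions.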

Sequence of Receptor tyrosine-protein kinase erbB-2 (Homo sapiens) (P04626 whole entry, looked up): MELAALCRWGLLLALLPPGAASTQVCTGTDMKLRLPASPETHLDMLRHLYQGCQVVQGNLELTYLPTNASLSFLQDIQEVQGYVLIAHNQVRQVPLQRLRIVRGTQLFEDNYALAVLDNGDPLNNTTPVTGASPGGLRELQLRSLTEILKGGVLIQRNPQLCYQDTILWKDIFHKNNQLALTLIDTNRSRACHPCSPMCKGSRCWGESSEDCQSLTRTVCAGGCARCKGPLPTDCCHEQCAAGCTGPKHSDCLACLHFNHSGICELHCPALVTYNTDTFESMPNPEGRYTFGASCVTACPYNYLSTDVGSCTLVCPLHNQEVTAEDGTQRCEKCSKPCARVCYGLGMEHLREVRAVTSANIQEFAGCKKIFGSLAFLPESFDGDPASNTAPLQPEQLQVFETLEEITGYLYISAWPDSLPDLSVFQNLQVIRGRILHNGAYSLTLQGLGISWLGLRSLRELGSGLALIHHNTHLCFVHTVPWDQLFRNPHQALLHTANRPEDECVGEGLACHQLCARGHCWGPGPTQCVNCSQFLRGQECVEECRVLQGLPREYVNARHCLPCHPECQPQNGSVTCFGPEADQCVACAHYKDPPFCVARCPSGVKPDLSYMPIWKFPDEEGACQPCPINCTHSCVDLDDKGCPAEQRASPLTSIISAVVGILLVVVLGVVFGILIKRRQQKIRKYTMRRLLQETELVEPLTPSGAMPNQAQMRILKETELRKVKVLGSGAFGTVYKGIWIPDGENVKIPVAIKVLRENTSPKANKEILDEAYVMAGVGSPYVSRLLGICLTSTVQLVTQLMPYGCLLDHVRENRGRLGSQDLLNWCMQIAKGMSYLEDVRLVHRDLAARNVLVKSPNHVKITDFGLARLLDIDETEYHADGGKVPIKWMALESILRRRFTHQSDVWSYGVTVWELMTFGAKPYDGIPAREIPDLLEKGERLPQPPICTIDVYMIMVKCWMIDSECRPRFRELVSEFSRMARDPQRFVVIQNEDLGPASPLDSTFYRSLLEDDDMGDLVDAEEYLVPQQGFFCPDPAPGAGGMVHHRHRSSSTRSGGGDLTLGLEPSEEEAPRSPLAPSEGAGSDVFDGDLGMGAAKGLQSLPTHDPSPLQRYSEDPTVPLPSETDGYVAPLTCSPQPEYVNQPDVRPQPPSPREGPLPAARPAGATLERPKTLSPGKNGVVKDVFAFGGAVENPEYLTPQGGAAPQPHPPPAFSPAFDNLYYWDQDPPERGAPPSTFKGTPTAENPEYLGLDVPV

Turning to `Cn1c(=O)cc(NCCc2ccccc2)[nH]c1=O`, the viability (as a rule, a read-out of living cells in per cent, often relative to untreated cells) in test [1] was 97%; in test [3], 97% (inactive); in test [4] it was 50.3% (inactive); in test [5], 42.9% (active); in [6] (setting [16]) it was 80.2%; in [6] (setting [17]), 42.9%. The viability was 87.5% (inactive) in test [12] and 88.3% (inactive) in [13]. For the same compound, the Her2 level in [2] was 93.5% (inactive). In addition, in test [6] (H69AR cells + 2 uM doxorubicin), the differential viability (reversal) is -37.3% (inactive). The inhibition (in general, the change of the read-out against control, counted positive when it falls) in [7] was -1.82% (inactive); in test [8], -8.36% (inactive); in [14], 0.595% (inactive). The values for the growth inhibition in test [9] and in test [10] were -9.86% (inactive) and 2.05% (inactive), respectively. Besides, the viability increase in [11] is -5.4% (inactive). The RAM network inhibition in test [15] is 3.06% (inactive).
As to `Cc1ccc(N=Cc2ccc[nH]2)c(O)c1`, the viability in [1] was 96%; in test [3], 96% (inactive); in test [4], 76.8% (inactive); in test [5], 81.9% (inactive); in [6] (setting [16]) it was 96.4%; in test [6] (setting [17]) it was 81.9%. Also, the viability was 71.8% (inactive) in test [12] and 88.4% (inactive) in test [13]. Further, the Her2 level in [2] is 88.5% (inactive). For the same compound, the differential viability (reversal) in test [6] (H69AR cells + 2 uM doxorubicin) was -14.5% (inactive). Besides, the results for the inhibition in test [7], in test [8] and in test [14] were -2.56% (inactive), 0.5% (inactive) and 1.36% (inactive), respectively. Moreover, the growth inhibition in [9] was -20.2% (inactive); in [10], -5.83% (inactive). Further, the viability increase in test [11] was -4.28% (inactive). Moreover, in [15], the RAM network inhibition is 0.26% (inactive).
Regarding `O=C(O)C1CC=CCC1C(=O)Nc1cccc(F)c1` (stereo not drawn), the viability in [1] was 94%; in [3], 94% (inactive); in test [4], 88.1% (inactive); in test [5], 87.1% (inactive); in test [6] (setting [16]), 88.3%; in test [6] (setting [17]), 87.1%. In addition, the figures for the viability in test [12] and in [13] were 102% (inactive) and 100% (inactive), respectively. Further, the Her2 level in test [2] was 94% (inactive). For the same compound, in test [6] (H69AR cells + 2 uM doxorubicin), the differential viability (reversal) was -1.18% (inactive). The inhibition in test [7] is -2.99% (inactive); in test [8], -5.17% (inactive); in test [14] it was 1.86% (inactive). Also, the figures for the growth inhibition in test [9] and in [10] were -1.99% (inactive) and -0.35% (inactive), respectively. Further, in [11], the viability increase was -0.78% (inactive). The RAM network inhibition in [15] is 1.15% (inactive).
Regarding `O=C(NCCN1CCCCCC1)c1ccc(CS(=O)(=O)c2ccc(Br)cc2)o1`, the viability was 86.5% in [1]; 86.5% (inactive) in [3]; 86.2% (inactive) in [4]; 91% (inactive) in [5]; 83.1% in test [6] (setting [16]); 91% in test [6] (setting [17]). Moreover, the viability in [12] was 78% (inactive); in [13], 82.6% (inactive). In addition, in test [2], the Her2 level was 104% (inactive). For the same compound, the differential viability (reversal) in test [6] (H69AR cells + 2 uM doxorubicin) is 7.95% (inactive). In addition, the inhibition in test [7] is 0.8% (inactive); in test [8], 2.5% (inactive); in test [14] it was -0.1% (inactive). In addition, the growth inhibition is -6.86% (inactive) in test [9] and -14.6% (inactive) in [10]. Moreover, the viability increase in test [11] was -3.11% (inactive). The RAM network inhibition in test [15] was 4.63% (inactive).
Regarding `CCOC(=O)N1CCC(c2cc(=O)n3[nH]cc(C(=O)OC)c3n2)CC1`, the viability in test [1] was 94.5%; in [3], 94.5% (inactive); in test [4], 92.1% (inactive); in test [5], 92.2% (inactive); in [6] (setting [16]), 82.7%; in test [6] (setting [17]), 92.2%. For the same compound, the results for the viability in test [12] and in test [13] were 88.8% (inactive) and 101% (inactive), respectively. In addition, the Her2 level in [2] was 101% (inactive). For the same compound, the differential viability (reversal) in test [6] (H69AR cells + 2 uM doxorubicin) is 9.5% (inactive). Besides, the figures for the inhibition in test [7], in [8] and in [14] were -4% (inactive), 0.83% (inactive) and 0.045% (inactive), respectively. Besides, the growth inhibition was 2.45% (inactive) in [9] and 9.29% (inactive) in test [10]. Moreover, the viability increase in [11] was -0.6% (inactive). Further, the RAM network inhibition in test [15] is 0.56% (inactive).
For `CCN1CCN(C(=O)c2oc(=O)c3ccccc3c2-c2ccc(C)cc2)CC1`, the viability is 96% in test [1]; 96% (inactive) in test [3]; 98.6% (inactive) in test [4]; 96.4% (inactive) in test [5]; 101% in test [6] (setting [16]); 96.4% in [6] (setting [17]). The viability was 91.9% (inactive) in [12] and 90.5% (inactive) in [13]. Further, in test [2], the Her2 level is 102% (inactive). Also, in test [6] (H69AR cells + 2 uM doxorubicin), the differential viability (reversal) was -4.83% (inactive). Also, the inhibition is -3.07% (inactive) in test [7], 5.9% (inactive) in [8] and 2.07% (inactive) in test [14]. Further, the growth inhibition in test [9] is -1.38% (inactive); in [10], -6.39% (inactive). Moreover, the viability increase in [11] was -3.04% (inactive). The RAM network inhibition in test [15] is 1.85% (inactive).
With `Cn1c(Cc2ccccc2)nnc1SCC(=O)NC1CCCCC1`, the viability was 107% in test [1]; 107% (inactive) in test [3]; 91.5% (inactive) in test [4]; 92.5% (inactive) in test [5]; 79.6% in test [6] (setting [16]); 92.5% in test [6] (setting [17]). Besides, the viability in test [12] is 97.4% (inactive); in [13], 103% (inactive). The Her2 level in test [2] was 94.5% (inactive). For the same compound, the differential viability (reversal) in test [6] (H69AR cells + 2 uM doxorubicin) was 12.9% (inactive). Also, the inhibition in test [7] is -6.08% (inactive); in [8], 3% (inactive); in test [14], 1.4% (inactive). Moreover, the growth inhibition in test [9] was 1.09% (inactive); in [10], 10% (inactive). Further, in test [11], the viability increase is 0.74% (inactive). In addition, the RAM network inhibition in test [15] is 1.4% (inactive).
Regarding `CCN(CC)C(=O)c1ccc(CS(=O)(=O)c2ccc(OC)cc2)o1`, the viability in [1] is 84.5%; in test [3], 84.5% (inactive); in test [4], 99.2% (inactive); in [5], 87.8% (inactive); in test [6] (setting [16]) it was 88.7%; in test [6] (setting [17]) it was 87.8%. Besides, the viability in [12] is 97.4% (inactive); in test [13], 95.3% (inactive). Moreover, the Her2 level in test [2] is 116% (inactive). Also, the differential viability (reversal) in [6] (H69AR cells + 2 uM doxorubicin) is -0.895% (inactive). The results for the inhibition in test [7], in [8] and in [14] were 1.54% (inactive), -6% (inactive) and 1.96% (inactive), respectively. The growth inhibition in [9] was -6.54% (inactive); in test [10], -7.93% (inactive). Besides, in test [11], the viability increase was -1.02% (inactive). Besides, in test [15], the RAM network inhibition was 3.14% (inactive).
For `CCCC(=O)Nc1nc2ccc(S(N)(=O)=O)cc2s1`, the viability is 88% in [1]; 88% (inactive) in [3]; 90% (inactive) in [4]; 106% (inactive) in [5]; 71.4% in test [6] (setting [16]); 106% in [6] (setting [17]). Also, the viability in test [12] is 99.4% (inactive); in [13] it was 90.5% (inactive). Moreover, the Her2 level in test [2] is 98% (inactive). Further, the differential viability (reversal) in test [6] (H69AR cells + 2 uM doxorubicin) was 34.3% (inactive). The inhibition in test [7] was -3.33% (inactive); in test [8], 6.33% (inactive); in [14], 0.465% (inactive). The figures for the growth inhibition in test [9] and in test [10] were -4% (inactive) and -0.595% (inactive), respectively. Also, the viability increase in test [11] is -1.78% (inactive). Moreover, in test [15], the RAM network inhibition was -0.2% (inactive).
